Measured values as given in PubChem BioAssay (NCI).
Compounds without any hit were thinned out: in the full panel of roughly 83,000, 20% have a hit.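 Activity criterion: percent growth below 10, measured after cells in 96-well plates were exposed to a single compound concentration for 48 hours.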 The source made the active and inactive calls.

tested on: TK-10 renal; experiment: NCI-60 one-dose screen, 48 h (100 = growth as untreated, 0 = no growth, -100 = all killed); conditions: 10 µM unless noted
Procedure: Growth inhibition of the TK-10 human tumor cell line is measured as a screen for anti-cancer activity. Cells are grown in 96 well plates and exposed to the test compound for 48 hours. Compounds are tested at a single concentration, which is 10^-5 M for most compounds. The reported endpoint is percent growth (GI% or GIPRCNT), where numbers from 0 - 100% represent growth inhibition, and numbers from -100% - 0 represent cell death. For example, a value of 40 represents 60% growth inhibition. A value of 0 means no net growth occurred over the course of the experiment. A value of -40 indicates 40% of cells at the beginning of the experiment died by the end of the experiment. A value of -100 means all cells are dead at the end of the experiment.
NCI-60 Human Tumor Cell Lines Screen was performed using the standard one-dose NCI protocol, which is described in more detail at https://dtp.cancer.gov/discovery_development/nci-60/default.htm.
Compounds with GIPRCNT values below 10 were considered active. Activity score was based on GIPRCNT using the following formula: […]
Score is 0 for GIPRCNT values of 100 or above, 50 for GIPRCNT values of 0, and 100 for GIPRCNT values of -100.

Question: Which growth does the source give for `COc1cc2c(cc1OC)-c1ccc3cc4c(cc3c1N(CCN1CCCC1)C2)OCO4` here?
Answer: The growth was 34.2% (inactive).

Question: With `Cc1ccc(NSc2ccccc2[N+](=O)[O-])cc1` as the molecule, how does the growth read?
Answer: The growth was 51.7% (inactive).

Question: With `CN1C(=O)CCC(N2C(=O)c3cccc(NCCOCCOCCNC(=O)c4cc5c(o4)C(=O)c4ccccc4C5=O)c3C2=O)C1=O` (stereo not given) as the molecule, how does the growth read?
Answer: Its growth is 32.4% (inactive).

Question: For `CC(C)(C)N1CC(OC(N)=O)C1`, which growth is on record?
Answer: Its growth is 94.8% (inactive).

Question: With `Cc1cc(NS(=O)(=O)c2ccccc2)c(OS(=O)(=O)c2ccccc2)cc1C` as the molecule, how does the growth read?
Answer: The growth was 119% (inactive).

Question: How did the growth turn out when `COc1ccc(-c2nnc(-c3ccc4c(c3)nc(-c3ccccc3)n4C3CCCCC3)o2)cc1` was run?
Answer: Its growth is 68.9% (inactive).

Question: Which growth does the source give for `Cc1cc(-c2noc(C(F)(F)F)n2)ccc1N1CCN(c2cc(C(=O)N(C)C)no2)CC1` here?
Answer: Its growth is 81.2% (inactive).

Question: Which growth does the source give for `O=C1Nc2ccccc2SC1C1SC(=S)N(Cc2ccccc2)C1=O` (stereo not given) here?
Answer: The growth was 21.8% (inactive).

Question: Which growth does the source give for `CCCCOC(=O)c1ccc(NC(=O)C(C)N2CCOCC2)cc1` (stereo not given) here?
Answer: The growth was 97.2% (inactive).

Question: Which growth does the source give for `COc1ccc(/C(C)=C(\c2ccc(Cl)cc2)c2ccc(OCCN3CCCCCC3)cc2)cc1F` here?
Answer: The growth was 81.7% (inactive).

Question: How did the growth turn out when `COc1cc2cc(Oc3ccc(NC(=O)Nc4cc(C(F)(F)F)cc(C(F)(F)F)c4)cc3)c(C)nc2cc1OCCN1CCCCC1` was run?
Answer: The growth was -72.4% (active).

Question: For `CCc1c(C(=O)N[C@@H]2c3cc(Cl)ccc3CC[C@@H]2O)[nH]c(C)c1C(C)=O`, which growth is on record?
Answer: Its growth is 87.4% (inactive).

Question: Which growth does the source give for `CCOC(=O)c1cnn2c(-c3ccc(Cl)cc3)nc(NCc3ccccc3)nc12` here?
Answer: The growth was 71.3% (inactive).

Question: Which growth does the source give for `CC(=O)Nc1ccc2c(c1)Cc1c(F)cccc1-2` here?
Answer: The growth was 103% (inactive).

Question: For `O=C1Nc2ccccc2/C1=N/N=C/c1c[nH]c2ccccc12`, which growth is on record?
Answer: Its growth is 78.4% (inactive).

Question: For `Oc1ccccc1-c1nc2ccccn2c1NCCN1CCOCC1`, which growth is on record?
Answer: Its growth is 94.8% (inactive).

Question: How did the growth turn out when `CCO/C=N/C1=C(C#N)C(c2ccc(OC)cc2)c2c(c3ccccc3n(C)c2=O)O1` (stereo not given) was run?
Answer: Its growth is 112% (inactive).

Question: `O=C1c2ccccc2C(=O)c2cc(Cn3cc[n+](Cc4ccc5ccccc5c4)c3)ccc21` was tested. Which growth did it give?
Answer: The growth was 107% (inactive).

Question: With `C=CCOc1cccc(/C=C2\SC(=Nc3ccc(O)cc3)NC2=O)c1` as the molecule, how does the growth read?
Answer: The growth was 67.7% (inactive).

Question: `CCNCCNc1cc(C2CCCC2)c(C#N)c2nc3ccccc3n12` was tested. Which growth did it give?
Answer: The growth was -24.7% (active).

Question: With `CCOC(=O)c1ccc(NC(=O)CCCN(CC)CC)cc1` as the molecule, how does the growth read?
Answer: The growth was 88.2% (inactive).

Question: For `Cc1cnc(Nc2ccc(OCCN3CCCC3)cc2)nc1NCc1ccco1`, which growth is on record?
Answer: Its growth is 79.4% (inactive).

Question: How did the growth turn out when `CCc1cc(Cc2cc(CC)cc(C(C)(C)C)c2O)c(O)c(C(C)(C)C)c1` was run?
Answer: The growth was 37.8% (inactive).

Question: For `COc1ccc(-c2cncnc2N)cc1OC`, which growth is on record?
Answer: Its growth is 111% (inactive).

Question: How did the growth turn out when `C=C(C=O)C1CCC2(C(=O)O)CCC3(C)C(CCC4C5(C)CCC(O)C(C)(C)C5CCC43C)C12` (stereo not given) was run?
Answer: Its growth is 50.5% (inactive).

Question: For `COc1ccc(-c2c(N)n[nH]c2-c2ccccc2O)cc1OC`, which growth is on record?
Answer: Its growth is 98.5% (inactive).

Question: For `CCCCCOC(=O)c1ccc(NC(=O)CNCC(C)C)cc1`, which growth is on record?
Answer: Its growth is 98.5% (inactive).

Question: `NS(=O)(=O)c1cnccc1-n1ccc(=O)c(S(N)(=O)=O)c1` was tested. Which growth did it give?
Answer: The growth was 83.8% (inactive).

Question: For `COc1cc2c(cc1OC)-c1ccc3cc4c(cc3c1N(CCCN(C)C)C2)OCO4`, which growth is on record?
Answer: The growth was 46.6% (inactive).

Question: How did the growth turn out when `C=C(C)[C@@H]1CC[C@]2(CN)CC[C@]3(C)[C@H](CC[C@@H]4[C@@]5(C)CCC(N)[C@@](C)(CO)[C@@H]5CC[C@]43C)[C@@H]12` (stereo not given in full) was run?
Answer: Its growth is -86.3% (active).

Question: How did the growth turn out when `COc1ccc(OC)c(/C=C2\COc3ccc(O)cc3C2=O)c1` was run?
Answer: The growth was 97% (inactive).

Question: For `CCCCCCCCc1cc[n+](CC(=O)c2ccc(Br)cc2)cc1`, which growth is on record?
Answer: Its growth is -67.5% (active).

Question: `CCOC(=O)C1C(=O)C=C(c2cnccn2)CC1c1ccc(OC)c(OC)c1` (stereo not given) was tested. Which growth did it give?
Answer: The growth was 87.8% (inactive).

Question: For `O=C1Nc2ccc(Cl)cc2/C1=N/N=C/c1c[nH]c2ccccc12`, which growth is on record?
Answer: The growth was 75.8% (inactive).

Question: Which growth does the source give for `COC(=O)CCCNC(=O)C(=O)c1c(O)c(O)c(C(C)C)c2cc(C)c(-c3c(C)cc4c(C(C)C)c(O)c(O)c(C(=O)C(=O)NCCCC(=O)OC)c4c3O)c(O)c12` here?
Answer: Its growth is 7.48% (active).

Question: How did the growth turn out when `CCOc1ccc(S(=O)(=O)c2ccc(C)cc2)c2c1no[n+]2[O-]` was run?
Answer: Its growth is 92.3% (inactive).

Question: Which growth does the source give for `CCC(=O)OC1=C(C)SC2=NC(c3ccc(Cl)c(Cl)c3)=CC(c3cc(OC)c(OC)c(OC)c3)N21` (stereo not given) here?
Answer: Its growth is 133% (inactive).

Question: `CCOC(=O)c1sc2ccc(NCc3nc[nH]c3C)cc2c1NC(=O)c1cc(OC)c(OC)c(OC)c1` was tested. Which growth did it give?
Answer: Its growth is 150% (inactive).

Question: `CCCCN1CCN(c2ccc3nc(-c4ccc5nc(-c6ccc(OCC)c(OCC)c6)[nH]c5c4)[nH]c3c2)CC1` was tested. Which growth did it give?
Answer: Its growth is 57% (inactive).

Question: For `O=[N+]([O-])c1ccccc1C(O)Cc1ccc2ccccc2n1` (stereo not given), which growth is on record?
Answer: Its growth is 148% (inactive).
